Bioassay records (PubChem)
FBW7 act: activators of human E3 ligase FBW7. Q969H0. AlphaScreen FBW7–phospho-cyclin E peptide binding, activator screen. normalized activity (activation), % at 26.1 µM. hit rate 0.13% among 650,000. AID 1259310; in the data active = normalized activity above about 1.9%;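 also: purified mutant Fbw7 with reduced substrate affinity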
TEAD-YAP block: TEAD-YAP interaction inhibition; HEK-TIYL cells, TEAD-Gal4/YAP UAS-luciferase luminescence; AID 1259422; inhibition, % at 9.12 µM; hit rate 1.4% among 640,000; in the data active = inhibition above about 32%;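 also: 0% = median of test compound wells and 100% = reference inhibitor wells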
GPR151 ag: activators of human GPR151 | Q8TDV0 | PathHunter beta-arrestin GPR151 cells, luminescence | activation, % at 11.2 µM | hit rate 1% among 650,000 | AID 1508602; in the data active = activation above about 4.9%;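 also: 0% = median of compound wells and 100% = cells with positive control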
MITF inh: blocks human microphthalmia-associated transcription factor; hit rate 0.91% among 650,000; AlphaScreen MITF homodimerization, bead proximity signal; inhibition, % at 2.6 µM; O75030; in the data active = inhibition above about 50%;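 also: 0% = vehicle wells with protein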
Target sequence (O75030 whole entry, looked up): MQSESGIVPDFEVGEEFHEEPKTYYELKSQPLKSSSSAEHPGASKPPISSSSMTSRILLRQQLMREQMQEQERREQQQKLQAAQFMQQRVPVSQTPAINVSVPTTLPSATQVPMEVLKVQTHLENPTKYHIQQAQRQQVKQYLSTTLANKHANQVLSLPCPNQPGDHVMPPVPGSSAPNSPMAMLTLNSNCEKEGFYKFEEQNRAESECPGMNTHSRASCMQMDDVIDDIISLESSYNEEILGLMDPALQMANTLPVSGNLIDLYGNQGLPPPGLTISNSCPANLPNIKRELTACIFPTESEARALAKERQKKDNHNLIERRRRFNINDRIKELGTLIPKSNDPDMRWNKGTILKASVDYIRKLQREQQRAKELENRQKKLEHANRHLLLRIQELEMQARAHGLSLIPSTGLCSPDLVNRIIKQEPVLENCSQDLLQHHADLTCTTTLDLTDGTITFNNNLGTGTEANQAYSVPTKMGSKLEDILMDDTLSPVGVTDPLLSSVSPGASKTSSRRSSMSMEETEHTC
* hit, by the source's call. In the library only some 3.4% were active in any assay of this set; here they are far more common.

How did COc1ccc(/C=C(/C#N)c2cccc(F)c2)c(OC)c1 do in these assays?
FBW7 act: 0; TEAD-YAP block: 43*; GPR151 ag: -1; MITF inh: -3

What do the screens show for `Cn1cc(-c2cccc3cnc(Nc4ccc(-n5cnc(N6CCOCC6)n5)cc4)nc23)cn1`?
FBW7 act: 0; TEAD-YAP block: 2; GPR151 ag: 0; MITF inh: 1

Results for Cc1ccc(NC(=O)c2ccc(N3CCN(c4ccccc4Cl)CC3)c([N+](=O)[O-])c2)cc1F ?
FBW7 act: 0; TEAD-YAP block: -1; GPR151 ag: -2; MITF inh: -4

How did Cc1cncc2cccc(NC3CCCN(C(=O)C(O)c4ccc(Cl)cc4)C3)c12 (stereo not drawn) do in these assays?
FBW7 act: 0; TEAD-YAP block: 42*; GPR151 ag: 2; MITF inh: 7

Results for COc1ccc(CCNc2nc(NCc3cccnc3)ncc2C)cc1 ?
FBW7 act: 0; TEAD-YAP block: 40*; GPR151 ag: 1; MITF inh: 2

Results for CCOC(=O)C1=C(C)NC2=C(C(=O)C(C(=O)OC)C(C)C2)C1c1ccc(C)cc1 (stereo not drawn) ?
FBW7 act: 1; TEAD-YAP block: -1; GPR151 ag: -2; MITF inh: 10

How did COC(=O)CSC1=C(C#N)C(c2ccc(C)o2)CC(=O)N1 (stereo not drawn) do in these assays?
FBW7 act: 0; TEAD-YAP block: 56*; GPR151 ag: 1; MITF inh: 7

How did N#Cc1c(NC(=O)c2ccccc2I)sc2c1CCCC2 do in these assays?
FBW7 act: 0; TEAD-YAP block: 49*; GPR151 ag: 1; MITF inh: 9

How did COc1ccc(NC(=O)COc2ccc(/C=N/n3c(C)nnc3C)cc2OC)cc1 do in these assays?
FBW7 act: 0; TEAD-YAP block: -5; GPR151 ag: 1; MITF inh: 9

Results for Cc1c(-c2cccc(NC(=O)C3c4ccccc4Oc4ccccc43)c2)nc2ncccn12 ?
FBW7 act: 0; TEAD-YAP block: 0; GPR151 ag: -1; MITF inh: -7

How did Cc1cc(C)c(C2C(C#N)=C(N)Oc3n[nH]c(C)c32)cc1COc1ccc(F)cc1 (stereo not drawn) do in these assays?
FBW7 act: 0; TEAD-YAP block: 0; GPR151 ag: 0; MITF inh: 6

What do the screens show for `CCOC(=O)COc1ccc2c(=O)c(-c3ccc(OC)cc3)c(C)oc2c1`?
FBW7 act: 0; TEAD-YAP block: 3; GPR151 ag: 3; MITF inh: -5

Results for O=C(Nc1cccs1)Nc1ccccc1NC(=O)c1ccccc1F ?
FBW7 act: 0; TEAD-YAP block: -39; GPR151 ag: 0; MITF inh: 11

What do the screens show for `CCc1ccc(C2=NC(C)(CC)NC(c3cc(Cl)ccc3O)C2)cc1` (stereo not drawn)?
FBW7 act: 0; TEAD-YAP block: 2; GPR151 ag: 1; MITF inh: 1

What do the screens show for `CN(C)S(=O)(=O)c1ccc(C(=O)Nc2ccc(Br)cc2)cc1`?
FBW7 act: 0; TEAD-YAP block: -14; GPR151 ag: 0; MITF inh: -19

Results for O=C(COC(=O)c1ccccc1O)c1ccc(Br)cc1 ?
FBW7 act: 0; TEAD-YAP block: -22; GPR151 ag: -2; MITF inh: 18

Results for Cc1ccc(Cl)cc1NS(=O)(=O)c1cc(Br)cnc1N ?
FBW7 act: 0; TEAD-YAP block: 11; GPR151 ag: 0; MITF inh: 11

What do the screens show for `CNc1c(C)ccc2c1C(=O)c1ccccc1C2=O`?
FBW7 act: -2; TEAD-YAP block: -43; GPR151 ag: -1; MITF inh: 84*

Results for O=S(=O)(NCC1CCCO1)c1ccc(NS(=O)(=O)c2ccc(F)cc2)cc1 (stereo not drawn) ?
FBW7 act: 0; TEAD-YAP block: -3; GPR151 ag: 1; MITF inh: 4

How did COc1cccc(-n2c(CN3CCSCC3)n[nH]c2=S)c1 do in these assays?
FBW7 act: 0; TEAD-YAP block: -2; GPR151 ag: 4; MITF inh: 38

What do the screens show for `CN(C)S(=O)(=O)c1ccc(S(=O)(=O)NCc2ccncc2)cc1`?
FBW7 act: 0; TEAD-YAP block: 43*; GPR151 ag: 1; MITF inh: -12

Results for CCN(CC)c1ccc(/C=N/Nc2ccccc2[N+](=O)[O-])c(O)c1 ?
FBW7 act: 0; TEAD-YAP block: 40*; GPR151 ag: 1; MITF inh: 2

How did CS(=O)(=O)Nc1ccc(-c2nnc(SCC(=O)Nc3ccccc3F)o2)cc1 do in these assays?
FBW7 act: 0; TEAD-YAP block: 37*; GPR151 ag: 0; MITF inh: 6

Results for Oc1c(/C=N/n2cnnc2)sc2ccccc12 ?
FBW7 act: 0; TEAD-YAP block: 72*; GPR151 ag: -4; MITF inh: 26

What do the screens show for `OCC1CCCN1c1nccc(NCc2cccc(C(F)(F)F)c2)n1` (stereo not drawn)?
FBW7 act: 0; TEAD-YAP block: 43*; GPR151 ag: 1; MITF inh: -4

How did Cc1ccc2cc3cc(C(=O)N4CCN(C)CC4)oc3nc2c1 do in these assays?
FBW7 act: 0; TEAD-YAP block: 45*; GPR151 ag: 1; MITF inh: -22

Results for NC(=O)c1ccsc1NC(=O)/C=C/c1cccs1 ?
FBW7 act: 0; TEAD-YAP block: 64*; GPR151 ag: -12; MITF inh: 3

How did COc1ccccc1OCC(=O)Nc1ccc(-c2nnc3n2CCCCC3)cc1 do in these assays?
FBW7 act: 0; TEAD-YAP block: 6; GPR151 ag: -2; MITF inh: -6

What do the screens show for `COc1ccc(CCNC(=O)c2cnc(Nc3ccc(-n4ccnc4)cc3)s2)cc1`?
FBW7 act: 0; TEAD-YAP block: -2; GPR151 ag: 1; MITF inh: 4

How did CNC(=O)c1ccc(-c2ccc(O)cc2)nc1N1CCOCC1 do in these assays?
FBW7 act: 1; TEAD-YAP block: 0; GPR151 ag: 2; MITF inh: 20

Results for FC(F)(F)c1cccc(CNc2nc(NCc3cccnc3)nc3c2ncn3-c2ccsc2)c1 ?
FBW7 act: 0; TEAD-YAP block: 56*; GPR151 ag: 1; MITF inh: 1

What do the screens show for `Cc1cn[nH]c1C1CCCN(S(=O)(=O)C[C@]23CC[C@H](CC2=O)C3(C)C)C1` (stereo partly drawn)?
FBW7 act: 0; TEAD-YAP block: 10; GPR151 ag: 0; MITF inh: 1

Results for Cc1[nH]c(=O)c(-c2noc(-c3ccccc3)n2)cc1-c1ccncc1 ?
FBW7 act: 0; TEAD-YAP block: -1; GPR151 ag: 2; MITF inh: -6

What do the screens show for `CC1CCc2nc(NC(=O)CSc3nc4ccccc4o3)sc2C1` (stereo not drawn)?
FBW7 act: 0; TEAD-YAP block: 67*; GPR151 ag: 2; MITF inh: 1
